# PubChem BioAssay (NCATS)
# Where “and” joins values, the source holds several entries; their conditions need not be identical. Equal entries are not always repeated. Calls of active or inactive are those of the source. Where a call stands in place of a potency, no number is given. Unless noted, calls follow the shape of the dose curve; as a rule, active = well fitted curve in the direction sought with a large enough effect; inconclusive = small, poorly fitted or top-dose-only effect, or another doubt; inactive = no such curve, though single readings can be large; an effect the other way counts as inactive or inconclusive.
# How the values were obtained:
# [1] = target: Estrogen receptor (Homo sapiens) (UniProt P03372); experiment: qHTS assay for small molecule antagonists of estrogen receptor alpha signaling (AID 588513; active = well fitted curve in the direction sought with a large enough effect in the signal ratio, with a control signal flat, not every such curve was filed as active; inconclusive = small, poorly fitted or top-dose-only effect, or effect the other way, or a change in a side signal; inactive = no such curve, though single readings can be large or run the other way; the % refers to the signal ratio; also: potency is read from the fitted curve at half-maximal effect)
# Summary of the method: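 ER-alpha-UAS-bla GripTite HEK 293 cells in 2% charcoal/dextran-treated FBS medium; compounds titrated (1:2, duplicate), then stimulated with 0.5 nM 17-beta-estradiol for 18 h at 37C. CCF4 beta-lactamase fluorescence; Hill-fit IC50 and efficacy.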
# [2] = target: Estrogen receptor (Homo sapiens) (UniProt P03372); experiment: qHTS assay for small molecule agonists of estrogen receptor alpha signaling (AID 588514; calls by dose curve; also: nearly all actives have a fitted effect of over 70% in size)
# Summary of the method: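 Efficacy is expressed against 20 nM 17-beta-estradiol (100%) and DMSO basal (0%); EC50 from Hill equation. Assay: beta-lactamase reporter in ER-alpha-UAS-bla HEK 293 cells, 18 h compound incubation, CCF4 detection.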
# [3] = target: Glucocorticoid receptor (Homo sapiens) (UniProt P04150); experiment: qHTS assay for small molecule agonists of glucocorticoid receptor signaling (AID 588532; active = well fitted curve in the direction sought with a large enough effect in the signal ratio, with a control signal flat; inconclusive = small, poorly fitted or top-dose-only effect, or a change in a side signal; inactive = no such curve, though single readings can be large or run the other way; the % refers to the signal ratio); details: HeLa MMTV-bla, beta-lactamase ratio, agonist, 18 h; stronger effect = higher value; percent of dexamethasone control, DMSO zero
# Summary of the method: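 Cells were plated and rested 3-5 h at 37 C, compounds were added in titration and incubated 18 h, then CCF4 substrate was loaded for 2 h at RT before reading blue/green fluorescence. EC50 came from Hill-equation fitting.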
# [4] = qHTS for Inhibitors of ATXN expression: Validation (AID 588378); also: nearly all actives have a fitted effect of over 75% in size; also: potency is read from the fitted curve at half-maximal effect
# Summary of the method: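 HEK293 cells carrying ATXN2-firefly luciferase reporter, treated with compound 24 h at 37 °C. Viability read first by CellTiter-Fluor (405/525 nm), then reporter expression by Bright-Glo luminescence; controls were a known ATXN2 expression inhibitor and a luciferase inhibitor.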
# [5] = target: DNA dC->dU-editing enzyme APOBEC-3G (Homo sapiens) (UniProt Q9HC16); experiment: qHTS for inhibitors of Vif-A3G interactions: Validation (AID 588379)
# Summary of the method: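 Yellow fluorescence (Ex 488, Em 500-530) of Vif-coexpressing HeLa A3G-eYFP cells, scanned by Acumen cytometer, reports blocked A3G degradation. Cells plated at 700/well overnight at 37 deg C before compound addition, then a further overnight compound incubation at 37 deg C.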
# [6] = target: Bile acid receptor (Homo sapiens) (UniProt Q96RI1); experiment: qHTS assay for small molecule antagonists of farnesoid X receptor signaling (AID 588526; calls by dose curve)
# Source text: NIH Chemical Genomics Center [NCGC] U.S. Environmental Protection Agency [EPA] National Institutes of Environmental Health Sciences [NIEHS] National Toxicology Program [NTP] NCGC Assay Overview The farnesoid-X-receptor (FXR), a nuclear hormone receptor is highly expressed in liver, intestine, kidney and adrenal cortex. Natural ligands of FXR are the bile acids (Cholic acid, Chenodeoxy cholic acid etc). It is an important regulator of diverse metabolic pathways, including the bile acid homeostasis, lipid and glucose metabolisms. FXR regulates the expression of target genes by binding either as a monomer or as a heterodimer with RXR (retinoid X receptor). As FXR regulates a large number of target genes involved in bile acid, lipoprotein and glucose metabolisms, it is a potential pharmacological target for bile acid and lipid disorders. Thus screening environmental chemicals on FXR signaling can be used for the studies focused on metabolic syndrome, hepatic and intestinal toxicity etc.
# NCGC Assay Protocol Summary Using a beta-lactamase reporter-gene under control of Farnesoid X receptor (FXR) response element, a cell-based assay [GeneBLAzer FXR-UAS-bla assay developed by Invitrogen] was used to measure FXR ligands signaling. GeneBLAzer FXR-UAS-bla HEK293T cells were used with assay medium containing 10% dialyzed FBS. The assay was performed in clear bottom black Greiner 1536-well plates. Guggulsterone were used in the screen as the positive control. Library compounds were measured for their ability to inhibit the reporter gene activity. Compounds were screened in a titration series in 1536-well format. The fluorescence intensity (405 nm excitation, 460/530 nm emission) was measured using an EnVision plate reader. Data was normalized relative to Chenodeoxycholic acid (50 uM, 100%), and DMSO only wells (basal, 0%). Concentration-response titration points for each compound were fitted to the Hill equation yielding concentrations of half-maximal inhibition (IC50) and maximal response (efficacy) values. qHTS protocol for FXR beta-lactamase assay in antagonist mode [Step] [Parameter] [Value] [Description] 1. Reagent; 5 uL; 5000 cells/well 2. Incubation; 37 C for 5-7 hrs 3. Compounds; 23 nL; 0.59 nM to 92 uM 4. Controls (Guggulsterone, FXR antagonist); 23 nL, - One column of dose response, start 200 uM, 1:2 dilutions in duplicates 5. Agonist (Stimulator); 1uL; Chenodeoxycholic acid at 100 uM and 50 uM final concentrations 6. Incubation; 37 C for 16 hrs 7. Detection reagent; 1 uL of CCF4-dye 8. Incubation; RT for 2 hrs 9. Detection; Fluorescence; Envision plate reader
# [7] = target: Glucocorticoid receptor (Homo sapiens) (UniProt P04150); experiment: qHTS assay for small molecule antagonists of glucocorticoid receptor signaling (AID 588533; active = well fitted inhibition curve with a large enough effect in the signal ratio, with a control signal flat, not every such curve was filed as active; inconclusive = small, poorly fitted or top-dose-only effect, or effect the other way, or a change in a side signal; the % refers to the signal ratio;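 also: cells stimulated with 2 nM dexamethasone as agonist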)
# Summary of the method: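 Antagonist-mode qHTS: compound titrations added to GRE-bla HeLa cells, then dexamethasone 2 nM final; 18 h, 37 C. CCF4 FRET fluorescence normalized to dexamethasone and DMSO; IC50 from Hill fit.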
# [8] = qHTS assay for small molecule antagonists of peroxisome proliferator-activated receptor delta signaling (AID 588535); details: HEK293T PPARd-UAS-bla, beta-lactamase FRET ratio, 18 h; 460 nm channel;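 also: cells co-treated with a PPAR-delta agonist as stimulator during compound exposure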
# Summary of the method: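 Fluorescence from CCF4-loaded GeneBLAzer PPAR-delta-UAS-bla HEK293T cells (2 hrs RT loading) quantified reporter inhibition after an 18 hr, 37 C compound exposure across a titration.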
# Glucocorticoid receptor (Homo sapiens), sequence (P04150 whole entry, looked up): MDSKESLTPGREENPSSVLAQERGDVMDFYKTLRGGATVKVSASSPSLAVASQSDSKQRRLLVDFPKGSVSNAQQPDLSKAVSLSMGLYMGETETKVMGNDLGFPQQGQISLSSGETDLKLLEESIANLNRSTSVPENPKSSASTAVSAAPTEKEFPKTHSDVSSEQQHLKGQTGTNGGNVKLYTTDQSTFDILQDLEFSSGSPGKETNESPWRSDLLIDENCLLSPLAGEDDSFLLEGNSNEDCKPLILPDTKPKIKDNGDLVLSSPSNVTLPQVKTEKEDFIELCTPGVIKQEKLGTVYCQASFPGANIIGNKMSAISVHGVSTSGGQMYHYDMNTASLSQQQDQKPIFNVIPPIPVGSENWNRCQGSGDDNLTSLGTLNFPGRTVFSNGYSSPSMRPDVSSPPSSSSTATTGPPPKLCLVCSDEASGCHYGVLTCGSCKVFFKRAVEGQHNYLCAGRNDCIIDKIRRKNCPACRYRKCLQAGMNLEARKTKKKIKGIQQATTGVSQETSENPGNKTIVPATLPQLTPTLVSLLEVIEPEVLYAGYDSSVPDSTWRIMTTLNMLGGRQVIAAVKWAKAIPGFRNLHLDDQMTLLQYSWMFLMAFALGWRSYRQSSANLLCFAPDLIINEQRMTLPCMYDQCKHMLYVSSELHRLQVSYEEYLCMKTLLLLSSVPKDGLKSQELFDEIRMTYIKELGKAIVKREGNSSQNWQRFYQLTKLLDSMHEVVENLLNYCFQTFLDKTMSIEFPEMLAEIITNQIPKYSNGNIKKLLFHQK
# DNA dC->dU-editing enzyme APOBEC-3G (Homo sapiens), sequence (Q9HC16 whole entry, looked up): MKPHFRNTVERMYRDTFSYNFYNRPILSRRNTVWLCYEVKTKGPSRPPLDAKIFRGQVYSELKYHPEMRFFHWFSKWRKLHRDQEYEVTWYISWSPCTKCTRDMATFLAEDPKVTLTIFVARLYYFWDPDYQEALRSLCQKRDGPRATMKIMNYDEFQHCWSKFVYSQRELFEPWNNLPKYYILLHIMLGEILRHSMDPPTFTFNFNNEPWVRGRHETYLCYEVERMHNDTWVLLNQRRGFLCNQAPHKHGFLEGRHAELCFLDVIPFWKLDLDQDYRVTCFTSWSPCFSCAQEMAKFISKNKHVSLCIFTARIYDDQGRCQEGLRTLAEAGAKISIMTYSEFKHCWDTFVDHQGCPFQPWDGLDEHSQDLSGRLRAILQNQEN
# Estrogen receptor (Homo sapiens), sequence (P03372 whole entry, looked up): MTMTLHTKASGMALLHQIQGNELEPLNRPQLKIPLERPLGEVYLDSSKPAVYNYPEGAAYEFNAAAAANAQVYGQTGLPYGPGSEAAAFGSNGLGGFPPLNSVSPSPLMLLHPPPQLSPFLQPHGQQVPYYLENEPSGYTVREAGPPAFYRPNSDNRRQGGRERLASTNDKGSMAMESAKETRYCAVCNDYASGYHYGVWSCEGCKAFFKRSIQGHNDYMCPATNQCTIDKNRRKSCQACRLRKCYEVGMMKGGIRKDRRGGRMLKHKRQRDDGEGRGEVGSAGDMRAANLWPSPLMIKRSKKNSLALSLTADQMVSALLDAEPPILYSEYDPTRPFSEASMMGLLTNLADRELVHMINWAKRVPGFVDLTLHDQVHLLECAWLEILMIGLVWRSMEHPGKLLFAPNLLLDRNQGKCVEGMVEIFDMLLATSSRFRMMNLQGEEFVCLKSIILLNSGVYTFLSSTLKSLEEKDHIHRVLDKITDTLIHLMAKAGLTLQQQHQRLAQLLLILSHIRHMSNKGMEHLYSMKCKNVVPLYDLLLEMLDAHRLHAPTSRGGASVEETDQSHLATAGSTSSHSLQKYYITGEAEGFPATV
# Bile acid receptor (Homo sapiens), sequence (Q96RI1 whole entry, looked up): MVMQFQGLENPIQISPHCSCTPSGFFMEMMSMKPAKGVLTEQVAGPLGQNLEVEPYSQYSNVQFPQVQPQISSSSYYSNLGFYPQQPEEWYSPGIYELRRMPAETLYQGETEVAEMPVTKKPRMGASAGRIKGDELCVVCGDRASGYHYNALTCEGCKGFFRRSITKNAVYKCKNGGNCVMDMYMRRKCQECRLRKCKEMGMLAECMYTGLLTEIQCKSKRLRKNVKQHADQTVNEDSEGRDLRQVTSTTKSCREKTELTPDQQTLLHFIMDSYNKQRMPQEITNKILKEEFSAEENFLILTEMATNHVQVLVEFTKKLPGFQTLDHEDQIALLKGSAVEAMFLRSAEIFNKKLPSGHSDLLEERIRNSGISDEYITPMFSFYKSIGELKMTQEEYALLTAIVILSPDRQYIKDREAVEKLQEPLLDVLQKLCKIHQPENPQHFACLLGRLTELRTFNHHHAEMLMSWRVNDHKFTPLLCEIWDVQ
compound,measurement,setting,value
CC[C@H](C)C(=O)O[C@H]1C[C@@H](C)C=C2C=C[C@H](C)[C@H](CC[C@@H]3C[C@@H](O)CC(=O)O3)[C@H]21,Potency,[1],inactive
same,outcome,[2],inactive
same,activation,[3],-4.54% (inactive)
CCN(CC)CCn1c(=O)c(Cc2ccc(OC)cc2)nc2ccccc21,Potency,[4],inactive
O=C(O)C1CCCN(CCC=C(c2ccccc2)c2ccccc2)C1 (centres undefined),Potency,[4],inactive
same,outcome,[5],inactive
Cc1cc(NS(=O)(=O)c2ccc(N)cc2)no1,outcome,[6],inactive
same,activation,[3],9.43% (inactive)
same,outcome,[7],inactive
CN(C)c1ccc(C(=C2C=CC(=[N+](C)C)C=C2)c2ccc(N(C)C)cc2)cc1,Potency,[1],28.2 µM [inconclusive] (active)
same,activation,[3],-0.396% (inactive) and -10.9% (inactive)
Nc1nc(N)c2nc(CNc3ccc(C(=O)NC(CCC(=O)O)C(=O)O)cc3)cnc2n1 (centres undefined),Potency,[4],inactive
same,activation,[3],7.7% (inactive)
same,outcome,[7],inactive
same,max response,[8],44.5%
CC[C@H](NC(C)C)[C@H](O)c1ccc(O)c2[nH]c(=O)ccc12,outcome,[5],inactive
Cc1noc(NS(=O)(=O)c2ccc(N)cc2)c1C,outcome,[5],inactive
same,Potency,[1],inactive
same,outcome,[2],inactive
same,outcome,[6],inactive
same,max response,[8],23.8% and 11.7%
N[C@@H](Cc1ccc(O)c(O)c1)C(=O)O,Potency,[4],inactive
same,outcome,[6],inactive
same,activation,[3],-2.15% (inactive)
same,outcome,[7],inactive
COc1cc2ncnc(Nc3cccc(Cl)c3)c2cc1OC,Potency,[4],inactive
same,outcome,[5],inactive
NNC(=O)c1ccncc1,Potency,[1],inactive
same,outcome,[2],inactive
same,activation,[3],-1.09% (inactive)
same,outcome,[7],inactive
same,max response,[8],0.593%
Cc1ccc(S(=O)(=O)N[C@@H](Cc2ccccc2)C(=O)CCl)cc1,Potency,[4],22.4 µM (active)
COc1cc2nc(N3CCCN(C)CC3)nc(NC3CCN(Cc4ccccc4)CC3)c2cc1OC,Potency,[4],7.94 µM (active)
